Measured values reported in the supplement of paper PMC11417369.
± gives the standard deviation of the averaged measurements. The full ranking holds about 25,000 sequences; the median of “ln(normalized median fluorescence intensity)” is about 7.9, and the highest 2% start at about 11. What follows is part of a selection rich in the highest values, with near analogues and random picks from the rest.

test system: PfAP2-I AP2 domain 3 (GST-tagged); assay: gcPBM binding intensity (ln(normalized median fluorescence intensity)); higher = stronger DNA binding
Outline: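 The binding buffer was 1× PBS containing 1% milk, 0.2 mg/ml BSA, 0.5% salmon testes DNA and 0.03% Triton X-100. In it, GST-tagged P. falciparum DNA-binding domains expressed in E. coli were applied for 1 h to an Agilent 4 × 180k array of primer-extended double-stranded 36-bp intergenic genomic probes plus negative controls. Binding intensity, read with Alexa488 anti-GST antibody and a 488 nm scan, is the highest Masliner-normalised natural-log median intensity across replicate spots of either probe orientation.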

Point of comparison: “ATATAAATATATTGCACACACAATTATTATTATTAT [CACACA_site7147]”, “gcPBM binding intensity (ln)” value 10.1 ± 0.45. Against it:
- CACTTTAATTTATGCACACATATGGAACAACAGCCA [CACACA_site994] — within error, 10.2 ± 0.38
- ATATACACTTAATTTTTTATAAAAAAAAATTTATAT [CACACA_negctrl_site498] — lower, 7.66 ± 0.43
- TTATAATATTAATGTGCACACAATTAAAATATTATA [CACACA_site2046] — within error, 10.6 ± 0.26
- ATATATATCTTTTGTGTGCACATATATATAATATAT — within error, 9.79 ± 0.22
- TTTTTTTTTTTTTTTGTGCACAATATAATTTTTAAT [GTGCAC_site9747] — within error, 10.9 ± 0.52
- TTTTTTTAATAGTGTGCACACAATATACAGAAAAAA [CACACA_site8399] — the same, 10.1 ± 0.11
- AAATATTTATAGGTTTGTACTTATAAATAAAAAAAA [XGTACX_site7360] — lower, 7.83 ± 0.41
- TATATTCTTTATAGGTGTACTTAATAAATAAAAAAT [XGTACX_site5378] — lower, 8.11 ± 0.23
- TATTATAATATATTTGTGCACATAATATCTCCGCTA [GTGCAC_site9799] — higher, 10.91 ± 0.049
- TTTTAAACAAAAATTTGTACACAATAATTAAATATA [XGTACX_site6755] — lower, 7.79 ± 0.32
- ATATATATAATATAGGTGCACTACTTATTTAAAAAA — higher, 11.6 ± 0.2
- CATATAAATATTTGTGCACACAATTATTAATAATTA [CACACA_site3884] — higher, 11.3 ± 0.23
- TATTATAATATATTTGTGCACATAATACCTCCGCTA [GTGCAC_site9570] — within error, 10.7 ± 0.18
- ATAAATATTATTTTACGTACATATTTATGAAGTATT [XGTACX_site8746] — lower, 7.92 ± 0.29
- ATTGTTCTATGATTTGTACACACTTTTTTTTAAAAT [CACACA_site2825] — lower, 8.43 ± 0.46
- TTACATACATACAAGTGTACGCATATATTAATATTA [XGTACX_site4006] — lower, 8 ± 0.26
- ATTATTTGTTTAATGAGTACGAAGACAAATTTTACC [XGTACX_site5223] — lower, 8.12 ± 0.49
- TTTATAAAAAGCATAACACACACATGTCAATATATA [CACACA_site8286] — lower, 7.71 ± 0.52
- TGAATCAATTGTTGCTGTACATAAGGTATACAATAA [XGTACX_site5127] — lower, 7.97 ± 0.52
- ATGTATATATATATATGTACTAATTAGTAATTTACG [XGTACX_site6276] — lower, 7.87 ± 0.32
- AATTTATATAATTTTGTGCACAATATTCATGTATAT — higher, 11 ± 0.14
- ATTTTTATTTTATATACACACAATAATAATATAATA [CACACA_site4015] — lower, 7.83 ± 0.43
- TTTTTTTTTTTTTTTGTGCACAATTATTTCAATTTT [GTGCAC_site9884] — within error, 10.9 ± 0.79
- TATTATTCAAAATTTGTGCACAAAATTAAAGGAACA — within error, 10.8 ± 0.27
- ATATTTTATTTAATTACACACAATATTGCAATTTGT [CACACA_site669] — lower, 8.35 ± 0.53
- TGTATATGGTTTGTGCAAAAATTTATTAATGTGTAA [TGCATGCA_negctrl_site374] — lower, 8.8 ± 0.35
- ATTTTTATTTTTTTTGTGCACATTTTCATTTTCTAT [GTGCAC_site9580] — within error, 10.4 ± 0.47
- ATATTTTATATATTTGTGCACAATATTATAATATAT — higher, 11.04 ± 0.049
- ATATATATTAATTTTGTGCACAAATGGAAATGTTTG [GTGCAC_site9971] — higher, 11 ± 0.2
- TAATATAATATATGCACACAAATATGTATTTATGTG [CACACA_site5210] — lower, 9.14 ± 0.014
- TGAAATTTTATTAATGTGCACATATATTTATTGTTC — within error, 9.77 ± 0.26
- TATTTTATTTGTATATTCATTTGTATAATATAAATA [TGCATGCA_negctrl_site267] — lower, 7.37 ± 0.55
- ATAAAATACAAAGGGACACACATATGAGTCTACAAA [CACACA_site3092] — lower, 7.54 ± 0.6
- ATATATATATATGTTTATTTATTTGAACGATTGTGG [CACACA_negctrl_site828] — within error, 9.4 ± 0.56
- AAAAAATTAAATAATTACAAAAAAATAAAATAAAAA [GTGCAC_negctrl_site638] — lower, 7.5 ± 0.59
- TAAAAAATTTTCGCGTGTACGCAAGAAAAAAAAAAT [XGTACX_site3058] — lower, 8.04 ± 0.72
- TTAAAAAAGTAATTAACACACAATAATGTAATGCAT [CACACA_site4176] — lower, 8.18 ± 0.55
- TATTCTTCAATTTAAAGTACAAAAATTACTATACTT [XGTACX_site6599] — lower, 7.58 ± 0.28
- AATATTATAAATGATACACACTTAAAATACAGACAC [CACACA_site8868] — lower, 8.19 ± 0.4
- AATATTTATATTTACACACACATAATACCTATATGT [CACACA_site6167] — lower, 7.83 ± 0.42
- TAAATGAGAAGGACTGCACACTAAAATGGAAGGAGA [CACACA_site8449] — lower, 8.23 ± 0.71
- ATCCTGAACAGAATATGTATAAACAGAAGGAAACAA [CACACA_negctrl_site1805] — lower, 7.92 ± 0.54
- GACATATATATAAAATGTACATATATATTTACATAT [XGTACX_site7822] — lower, 7.75 ± 0.33
- TTTAATTTATATTTTGTGCACATCTTATTATATATA [GTGCAC_site9630] — within error, 10.5 ± 0.21
- TTTTTAATATATTAGGTGCACAATAATACACTTTAT — higher, 11.51 ± 0.064
- TATTTATTTTTTTTTGTGCACTTAATATAATCTTAC — higher, 11.07 ± 0.042
- ATTCAATATTTATACACACACACTTTTAATAATTAA [CACACA_site7725] — lower, 8.05 ± 0.55
- ATTATTATTAATCTTGTGCACATATATTTTAATTAG — within error, 10.6 ± 0.23
- ATTCAATATATATACACACACACTTTTAATAATTAA [CACACA_site3770] — lower, 8.1 ± 0.43
- CCGATATAATGGAAAACACACAAAAGATATATATAT [CACACA_site2683] — lower, 9.01 ± 0.15
- AATATTTATAAATTTACACACACACCGGTGAACATA [CACACA_site8579] — lower, 7.79 ± 0.57
- TTTTATAAATACACACGTACGTGTGCATAACGTTTT [XGTACX_site3199] — lower, 9.465 ± 0.092
- TTTTTTTTTATAAATACACACGTACGGGTGCATAAC [CACACA_site8444] — within error, 10.9 ± 0.73
- CATTTTTTTTTATAAATACACACGTACGGGTGCATA [CACACA_site1569] — lower, 8.54 ± 0.54
- ATATGTAGATGATATTATTACTTTTCAAAAATTCAA [CACACA_negctrl_site933] — lower, 7.58 ± 0.39
- TCGTGGTTTTAATAAGTGCGCAATTTAAATATTTTT — lower, 9.31 ± 0.18
- TATGGTTTTAAAAAATGTACGCAAGTGCGTTAATTT [XGTACX_site3945] — within error, 11.2 ± 0.93
- ATCATTTTTAATAAATGTACAAGTTTTAAAAAAAAA [XGTACX_site7340] — lower, 7.7 ± 0.6
- ATACATATATGTGTGTGTACATAAATGTATATATTT [XGTACX_site6242] — lower, 7.93 ± 0.38
- AACCCTTTTGATTTTTCTTTTTTTTTTTTTTTAAAT [CACACA_negctrl_site1667] — lower, 7.5 ± 0.69
- TTTTTTAAAATATGGACACACATATATATATATGTA [CACACA_site2784] — lower, 7.67 ± 0.3
- TAAAACTTAATATAAACACACAAAAATTAATAAATA [CACACA_site4370] — lower, 7.62 ± 0.44
- TCACATTTTGGACACGTGCACATATATTTGATACAT — within error, 9.48 ± 0.33
- TTTTTTTTTTTTTCAAGTACATATATATATATATAA [XGTACX_site2098] — lower, 7.99 ± 0.45
- TTTTTTTTTTTTCACGTGCACTATACATATAAGTAA — higher, 11.1 ± 0.23
- ATATATATATATTTTACACACAATGGAGAAAAAAAT [CACACA_site644] — lower, 9.01 ± 0.092
- AGGGAAAAAAAAAAAGTGCATTTGTATTAAATGAAT — within error, 9.9 ± 0.028
- TTTTAAAGAAAATATTTTATCATTATTTTTTGTACT [CACACA_negctrl_site1648] — lower, 7.41 ± 0.57
- TTAAAATCTTGAAAAGTGCATTATCATTTTGTAACG [GTGCAC_site9447] — higher, 11.4 ± 0.73
- GAGAGGTATCAAAAATGTACACATATATATATGTAT [XGTACX_site5611] — lower, 7.79 ± 0.47
- TTTTTTTTTAATTATGCATGTAAATTATATATTATA [TGCATGCA_site335] — within error, 8.55 ± 1.1
- GTTTATATGTTCATAGTGCATATATGTTGATTTATT — within error, 10.2 ± 0.33
- TATCTTTTTACAATAGTGCATATGTTATCATTAATA [GTGCAC_site9489] — within error, 9.54 ± 0.18
- AATATTTTATATGTAGTGCATTACTATAGGATTTAT [GTGCAC_site9424] — higher, 11.4 ± 0.74
- TTATTAAATATAAATATGTATCTTTTATGTTATATT [CACACA_negctrl_site306] — lower, 7.29 ± 0.44
- AATATATTTATATAGTGTACATTTTTTATATATGTA [XGTACX_site8142] — lower, 7.67 ± 0.18
- ATAATTATTAATATAGTGCATTGGCATAATAATATA [GTGCAC_site9810] — within error, 9.89 ± 0.2
- CATATGTTATATGTAGTGCATTACTATAGGATTTAT [GTGCAC_site9860] — higher, 11.4 ± 0.64
- ATATATATATATGTAGTGCATTTTATATATAATATT — within error, 9.875 ± 0.035
- GGATTATTTATAGGAGTGCATACATATATATATATA [GTGCAC_site9454] — within error, 9.76 ± 0.071
- ATATATCTTTATATAGTGCATTAAATATGTTGTAAT [GTGCAC_site9953] — higher, 11.5 ± 0.54
- TTATTATTATTACTAGTGCATTAATTATATATGTAA — higher, 11.6 ± 0.49
- TAAATATATAAACACACACACATTAATACAGATATT [CACACA_site5851] — lower, 7.72 ± 0.54
- TATATATATATTTATACACACATTAGTGTAGACATG [CACACA_site8964] — lower, 8.915 ± 0.021
- ATATATATGTATACATGTACATATTTTATTATGTGC [XGTACX_site7207] — lower, 7.9 ± 0.61
- TTATATATATATATATATATATATATATATATAAAT [GTGCAC_negctrl_site126] — lower, 8.41 ± 0.23
- TTTTTATATGCGTATTGTACATTATACATATATATA [XGTACX_site6786] — lower, 7.97 ± 0.38
- TTCTTTATTTTTTCTACACACATTAGATATTCAAAG [CACACA_site7624] — lower, 8.02 ± 0.53
- TTTATATTAATTGATGTGCACTGAAATATTTGTCCA [GTGCAC_site9655] — within error, 10.3 ± 0.28
- TTTGGAATATTAATTGTGCACTTAAAAAGTTAATTA — higher, 11 ± 0.35
- ATGAAATATTTATTTGTGCACTTAATTTGTTGGAAA — higher, 11.2 ± 0.21
- TTTATTTGTGCATATACACACTTAAATATGTTTATT [CACACA_site7772] — lower, 9.405 ± 0.035
- AGAATTATTGTTAATGCATGTGGAAGTTAAAATATT [TGCATGCA_site188] — lower, 8.48 ± 0.69
- TTGTTAATAAAAATATTGGAAAGTTTATAAAATTTT [CACACA_negctrl_site1487] — lower, 7.53 ± 0.52
